Measured values as given in the supplement of paper PMC10849652.
Targets with a hit are over-represented here; the source holds about 8,800 in all. About 0.5% of all pairs of compound and target were hits. Unmarked numbers belong to inactive results.

Legend:
Experiment in all cases: log2 fold change, soluble protein after heating vs DMSO (PISA); higher = thermal stabilisation; K562 lysate, 10 uM; active = over 0.2 and 3.5 SD of the protein, either way, in both replicates (recomputed)
[1] = compound: C#Cc1cccc(Nc2ncnc3cc(OCCOC)c(OCCOC)cc23)c1 [erlotinib]
Method in brief: (§1)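 Pellets of K562 cells were dounce-homogenised in PBS pH 7.4 with 1 mM MgCl2, and the crude extract was held at 1 mg/mL protein for a 30 min treatment with 10 μM compound. Aliquots were heated for 3 min over 48°C-58°C and pooled before NP-40 was added to 0.5% at 4°C. The supernatant from 21,000xg for 90 min was quantified by TMTpro 16plex LC-MS/MS with channel sums equalised. Values are reported from duplicates as log-two fold change in thermal stability relative to solvent controls.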

[2] = compound: C/C(=N\NC(=O)C1=CC(=CC=C1)S(=O)(=O)N2CCOCC2)/C3=C(C=CC(=C3)Cl)O
Method in brief: as §1

[3] = compound: C1=CC(=CC=C1C2=NC3=C(N2)C=C(C=C3)C(=O)N)OC4=CC=C(C=C4)Cl
Method in brief: as §1

[4] = compound: C1=CC2=C(C=CC(=C2)/C=C\3/C(=O)NC(=NCC4=CC=CS4)S3)N=C1
Method in brief: as §1

[5] = compound: C1=CC2=NC=CN=C2C=C1/C=C/3\C(=O)NC(=O)S3
Method in brief: as §1

[6] = compound: C1=CC=C(C=C1)C2=NC(=C(N2)C3=CC=NC=C3)C4=CC(=C(C=C4)Cl)O
Method in brief: as §1

[7] = compound: C1=CC=C2C(=C1)C3=NNC4=CC=CC(=C43)C2=O
Method in brief: as §1

[8] = compound: C1CCN(C1)C(=O)NC2=CC=CC(=C2)NC3=NC=C(C(=N3)NCCC4=CN=CN4)Br
Method in brief: as §1

[9] = compound: C1CN(CCC1(CC2=CC=C(C=C2)Cl)N)C3=NC=NC4=C3C=CN4
Method in brief: as §1

[10] = compound: C1COCCN1CCN2C3=CC=CC=C3N=C2NC(=O)C4=CC(=CC=C4)[N+](=O)[O-] [IRAK-1-4 Inhibitor I]
Method in brief: as §1

[11] = compound: C=CC(=O)N1CCC[C@@H](n2nc(-c3ccc(Oc4ccccc4)cc3)c3c(N)ncnc32)C1 [ibrutinib]
Method in brief: as §1

[12] = compound: CC(=O)c1cnc2ccc(-c3cc(Cl)c(O)c(Cl)c3)nc2c1N[C@H]1CC[C@H](CN(C)C)CC1
Method in brief: as §1

[13] = compound: CC(C)(C)Cn1c(N)nc2ccc(-c3[nH]c(C(C)(C)C)nc3-c3ccc(F)cc3)nc21 [ralimetinib]
Method in brief: as §1

[14] = compound: CC(C)(O)CC(=O)NCCn1ccc2ncnc(Nc3ccc(Oc4cccc(C(F)(F)F)c4)c(Cl)c3)c21
Method in brief: as §1

[15] = compound: CC(C)C1=C2N=C(C=C(N2N=C1)NCC3=CC=CC=C3)NCCCCCCN
Method in brief: as §1

[16] = compound: CC1=C(C(CC(=O)N1)C2=CC=C(C=C2)C(F)(F)F)C(=O)NC3=C(C=C4C(=C3)C=NN4)F
Method in brief: as §1

[17] = compound: CC1=C(C2=C(C=C1)C(=O)C3=CC=CC=C3N2CCCN)C
Method in brief: as §1

[18] = compound: CC1=C(C=C(C=C1)NC(=O)C2=CC(=CC=C2)C(C)(C)C#N)NC3=CC4=C(C=C3)N=CN(C4=O)C
Method in brief: as §1

[19] = compound: CC1=C(C=C(C=C1)NC(=O)C2=CC(=CC=C2)N(C)C)NC(=O)C3=CC=C(C=C3)O
Method in brief: as §1

[20] = compound: CC1=CC=C(C=C1)SC2=C3C=C(SC3=CN=C2)C(=O)N
Method in brief: as §1

UniProt Q29RF7, sequence (Q29RF7 whole entry, looked up): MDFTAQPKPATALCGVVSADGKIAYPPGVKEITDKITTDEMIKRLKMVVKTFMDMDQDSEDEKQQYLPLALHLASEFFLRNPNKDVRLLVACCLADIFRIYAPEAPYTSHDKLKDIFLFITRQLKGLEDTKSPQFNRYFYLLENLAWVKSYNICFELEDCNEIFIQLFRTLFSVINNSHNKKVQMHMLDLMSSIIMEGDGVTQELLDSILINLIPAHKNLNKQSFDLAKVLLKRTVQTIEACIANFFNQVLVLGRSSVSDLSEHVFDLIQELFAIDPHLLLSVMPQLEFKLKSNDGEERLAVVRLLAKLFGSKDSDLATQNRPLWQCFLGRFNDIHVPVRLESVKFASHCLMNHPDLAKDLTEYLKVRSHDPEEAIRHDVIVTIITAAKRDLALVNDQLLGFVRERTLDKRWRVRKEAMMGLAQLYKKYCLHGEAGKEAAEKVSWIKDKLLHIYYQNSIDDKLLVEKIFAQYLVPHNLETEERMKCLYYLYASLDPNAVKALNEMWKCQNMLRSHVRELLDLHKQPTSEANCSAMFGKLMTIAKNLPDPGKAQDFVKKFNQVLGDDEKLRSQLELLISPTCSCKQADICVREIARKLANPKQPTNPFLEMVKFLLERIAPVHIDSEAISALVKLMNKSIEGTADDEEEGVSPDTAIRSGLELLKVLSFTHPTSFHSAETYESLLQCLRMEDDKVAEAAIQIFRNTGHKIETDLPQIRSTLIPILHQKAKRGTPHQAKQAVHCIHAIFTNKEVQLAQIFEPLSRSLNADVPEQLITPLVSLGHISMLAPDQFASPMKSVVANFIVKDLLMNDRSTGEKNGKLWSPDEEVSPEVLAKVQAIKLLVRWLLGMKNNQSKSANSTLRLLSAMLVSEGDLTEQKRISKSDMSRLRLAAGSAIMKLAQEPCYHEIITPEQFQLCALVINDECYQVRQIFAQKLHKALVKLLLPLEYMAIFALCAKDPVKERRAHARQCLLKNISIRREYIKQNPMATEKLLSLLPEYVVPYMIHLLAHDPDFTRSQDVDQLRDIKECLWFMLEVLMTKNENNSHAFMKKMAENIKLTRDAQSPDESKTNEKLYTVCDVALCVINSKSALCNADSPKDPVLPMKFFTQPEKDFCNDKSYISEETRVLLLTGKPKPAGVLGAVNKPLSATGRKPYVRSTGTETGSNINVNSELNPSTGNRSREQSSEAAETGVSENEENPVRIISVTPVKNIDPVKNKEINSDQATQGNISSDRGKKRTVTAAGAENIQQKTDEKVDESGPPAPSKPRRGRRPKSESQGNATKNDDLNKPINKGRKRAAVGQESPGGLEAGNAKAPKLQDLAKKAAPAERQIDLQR
UniProt Q8TEQ8, sequence (Q8TEQ8 whole entry, looked up): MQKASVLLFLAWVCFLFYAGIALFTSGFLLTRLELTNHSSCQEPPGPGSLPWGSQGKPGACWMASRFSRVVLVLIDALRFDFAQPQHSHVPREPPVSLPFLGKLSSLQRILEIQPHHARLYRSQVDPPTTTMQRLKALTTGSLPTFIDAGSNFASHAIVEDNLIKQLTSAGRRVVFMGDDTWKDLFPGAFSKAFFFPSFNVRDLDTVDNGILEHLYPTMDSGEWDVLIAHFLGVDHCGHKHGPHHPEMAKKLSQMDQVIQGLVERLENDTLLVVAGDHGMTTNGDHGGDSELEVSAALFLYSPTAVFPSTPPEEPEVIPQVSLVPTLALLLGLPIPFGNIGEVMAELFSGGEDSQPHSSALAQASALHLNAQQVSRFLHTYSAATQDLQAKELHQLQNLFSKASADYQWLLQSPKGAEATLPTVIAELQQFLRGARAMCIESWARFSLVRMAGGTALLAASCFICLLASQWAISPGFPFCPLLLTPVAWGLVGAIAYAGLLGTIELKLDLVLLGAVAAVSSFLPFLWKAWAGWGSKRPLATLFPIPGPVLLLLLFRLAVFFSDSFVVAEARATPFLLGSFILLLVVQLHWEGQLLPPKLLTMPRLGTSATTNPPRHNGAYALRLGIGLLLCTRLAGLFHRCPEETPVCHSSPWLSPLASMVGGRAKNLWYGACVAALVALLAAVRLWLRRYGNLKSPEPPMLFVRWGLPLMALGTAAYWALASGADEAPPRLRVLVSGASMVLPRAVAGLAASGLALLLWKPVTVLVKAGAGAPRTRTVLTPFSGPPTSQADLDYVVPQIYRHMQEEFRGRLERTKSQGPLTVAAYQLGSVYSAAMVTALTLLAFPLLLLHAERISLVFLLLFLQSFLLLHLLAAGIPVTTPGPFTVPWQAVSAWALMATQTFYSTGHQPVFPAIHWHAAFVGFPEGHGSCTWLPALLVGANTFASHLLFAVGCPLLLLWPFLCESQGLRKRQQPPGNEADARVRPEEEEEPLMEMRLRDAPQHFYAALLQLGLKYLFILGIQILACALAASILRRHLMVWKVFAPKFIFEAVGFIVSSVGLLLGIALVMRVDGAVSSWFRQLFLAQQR
UniProt O00264, sequence (O00264 whole entry, looked up): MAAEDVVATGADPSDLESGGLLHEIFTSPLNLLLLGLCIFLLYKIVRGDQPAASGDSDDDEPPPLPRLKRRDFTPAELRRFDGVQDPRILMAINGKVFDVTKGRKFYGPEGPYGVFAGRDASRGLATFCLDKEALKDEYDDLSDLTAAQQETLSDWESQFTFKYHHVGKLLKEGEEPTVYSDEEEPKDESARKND
UniProt Q96PU8, sequence (Q96PU8 whole entry, looked up): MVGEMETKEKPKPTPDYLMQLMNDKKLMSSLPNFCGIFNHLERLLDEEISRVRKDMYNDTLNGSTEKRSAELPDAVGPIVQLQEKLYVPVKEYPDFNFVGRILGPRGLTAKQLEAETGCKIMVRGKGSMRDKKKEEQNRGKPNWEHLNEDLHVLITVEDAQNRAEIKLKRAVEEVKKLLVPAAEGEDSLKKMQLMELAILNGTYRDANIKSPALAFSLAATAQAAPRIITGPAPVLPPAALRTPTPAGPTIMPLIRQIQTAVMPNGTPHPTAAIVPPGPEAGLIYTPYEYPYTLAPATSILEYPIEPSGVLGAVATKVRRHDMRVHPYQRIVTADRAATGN
UniProt Q8TD55, sequence (Q8TD55 whole entry, looked up): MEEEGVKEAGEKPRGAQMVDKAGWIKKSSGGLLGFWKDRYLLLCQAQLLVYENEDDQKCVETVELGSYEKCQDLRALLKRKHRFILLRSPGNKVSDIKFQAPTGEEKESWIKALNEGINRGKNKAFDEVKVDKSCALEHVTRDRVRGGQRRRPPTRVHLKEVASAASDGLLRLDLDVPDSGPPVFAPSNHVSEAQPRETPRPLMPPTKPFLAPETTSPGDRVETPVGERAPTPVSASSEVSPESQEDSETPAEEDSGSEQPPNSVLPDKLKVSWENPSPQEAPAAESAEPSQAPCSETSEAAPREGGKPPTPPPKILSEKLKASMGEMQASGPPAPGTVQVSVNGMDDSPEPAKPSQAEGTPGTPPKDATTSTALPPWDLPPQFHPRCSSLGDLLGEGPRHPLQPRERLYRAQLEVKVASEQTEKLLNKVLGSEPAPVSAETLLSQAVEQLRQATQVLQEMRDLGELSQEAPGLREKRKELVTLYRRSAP
UniProt Q8N4L2, sequence (Q8N4L2 whole entry, looked up): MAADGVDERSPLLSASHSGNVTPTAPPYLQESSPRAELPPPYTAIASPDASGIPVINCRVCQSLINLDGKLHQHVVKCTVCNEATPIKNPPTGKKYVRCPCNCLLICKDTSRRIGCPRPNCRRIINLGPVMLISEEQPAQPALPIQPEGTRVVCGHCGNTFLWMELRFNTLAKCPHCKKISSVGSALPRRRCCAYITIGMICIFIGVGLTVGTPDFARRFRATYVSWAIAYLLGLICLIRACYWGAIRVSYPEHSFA
UniProt Q01813, sequence (Q01813 whole entry, looked up): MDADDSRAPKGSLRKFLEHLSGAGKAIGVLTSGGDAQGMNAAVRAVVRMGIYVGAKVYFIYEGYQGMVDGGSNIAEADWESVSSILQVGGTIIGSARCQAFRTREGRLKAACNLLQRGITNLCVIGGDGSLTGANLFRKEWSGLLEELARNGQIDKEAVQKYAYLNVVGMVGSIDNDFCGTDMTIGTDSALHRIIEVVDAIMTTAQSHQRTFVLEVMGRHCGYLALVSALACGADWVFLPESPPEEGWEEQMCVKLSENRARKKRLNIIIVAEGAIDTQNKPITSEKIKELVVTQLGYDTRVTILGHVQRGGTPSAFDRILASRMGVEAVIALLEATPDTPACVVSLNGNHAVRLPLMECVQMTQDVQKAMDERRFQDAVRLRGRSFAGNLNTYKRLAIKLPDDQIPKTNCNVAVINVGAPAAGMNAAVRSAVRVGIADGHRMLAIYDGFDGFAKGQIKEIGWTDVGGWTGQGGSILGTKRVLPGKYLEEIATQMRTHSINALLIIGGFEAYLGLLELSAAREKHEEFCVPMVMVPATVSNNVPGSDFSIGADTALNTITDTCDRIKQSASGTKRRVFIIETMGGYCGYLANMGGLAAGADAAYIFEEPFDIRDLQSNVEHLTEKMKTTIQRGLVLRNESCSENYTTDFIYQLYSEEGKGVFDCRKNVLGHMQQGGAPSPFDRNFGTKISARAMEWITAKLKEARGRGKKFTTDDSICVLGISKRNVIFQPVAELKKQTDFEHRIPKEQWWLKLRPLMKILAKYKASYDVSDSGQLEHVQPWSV
UniProt O00625, sequence (O00625 whole entry, looked up): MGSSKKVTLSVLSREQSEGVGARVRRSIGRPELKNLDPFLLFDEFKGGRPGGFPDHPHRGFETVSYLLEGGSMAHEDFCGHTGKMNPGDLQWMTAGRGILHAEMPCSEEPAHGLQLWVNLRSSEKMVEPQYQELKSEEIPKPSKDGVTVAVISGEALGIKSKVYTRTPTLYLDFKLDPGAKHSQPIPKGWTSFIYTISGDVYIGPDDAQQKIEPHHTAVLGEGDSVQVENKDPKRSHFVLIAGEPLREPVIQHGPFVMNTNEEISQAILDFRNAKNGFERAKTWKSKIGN

Row | Target | log2 fold change [1] | log2 fold change [2] | log2 fold change [3] | log2 fold change [4] | log2 fold change [5] | log2 fold change [6] | log2 fold change [7] | log2 fold change [8] | log2 fold change [9] | log2 fold change [10] | log2 fold change [11] | log2 fold change [12] | log2 fold change [13] | log2 fold change [14] | log2 fold change [15] | log2 fold change [16] | log2 fold change [17] | log2 fold change [18] | log2 fold change [19] | log2 fold change [20]
1 | PIP4P2 (UniProt Q8N4L2) | 0.023 | 0.039 | -0.03 | 0.032 | -0.076 | 0.019 | -0.029 | 0.034 | 0.022 | -0.054 | 0.034 | 0.138 | -0.025 | -0.023 | -0.08 | -0.015 | -0.061 | 0.013 | 0.008 | -0.096
2 | PRKACA (UniProt P17612) | -0.033 | -0.056 | 0.049 | 0.016 | -0.015 | -0.015 | 0.034 | 0.234 | 0.34 | 0.015 | 0.021 | 0.767 (active) | 0.029 | -0.106 | -0.045 | 0.059 | -0.046 | -0.118 | -0.008 | -0.057
3 | PRKDC (UniProt P78527) | 0.021 | -0.064 | -0.029 | 0.135 | 0.927 (active) | 0.037 | 0.068 | 0.122 | -0.041 | 0.02 | 0.096 | 0.318 | 0.033 | 0.01 | -0.014 | -0.021 | 0.031 | -0.057 | 0.038 | -0.01
4 | PDS5A (UniProt Q29RF7) | 0.043 | -0.015 | -0.029 | 0.052 | 0.032 | 0.012 | -0.038 | -0.005 | 0.001 | -0.015 | 0 | 0.013 | 0.008 | -0.017 | -0.029 | 0.023 | -0.038 | 0.017 | 0.031 | 0.039
5 | PPFIA2 (UniProt O75334) | 0.019 | -0.005 | 0.02 | -0.004 | 0.065 | 0.012 | -0.006 | 0.02 | -0.074 | -0.022 | -0.013 | 0.01 | 0.085 | 0.015 | 0.006 | 0.041 | 0.02 | 0.047 | 0.033 | -0.022
6 | PIGO (UniProt Q8TEQ8) | 0.179 | -0.423 | -0.266 | 0.242 | 0.132 | 0.001 | -0.285 | -0.001 | 0.117 | 0.114 | 0.093 | 0.016 | -0.039 | -0.013 | -0.068 | -0.041 | -0.05 | -0.1 | -0.047 | -0.158
7 | PFKP (UniProt Q01813) | -0.01 | -0.006 | 0.019 | -0.001 | -0.01 | 0 | 0.032 | 0.033 | 0.031 | -0.003 | -0.001 | 0.009 | 0.004 | -0.029 | 0.001 | -0.015 | 0.007 | 0.003 | 0.002 | 0.062
8 | QKI (UniProt Q96PU8) | -0.023 | -0.018 | -0.001 | -0.005 | 0.012 | -0.029 | 0.012 | 0.005 | -0.034 | 0.027 | -0.022 | -0.012 | -0.023 | -0.027 | 0.029 | 0.065 | 0.069 | -0.094 | 0.009 | -0.023
9 | PGRMC1 (UniProt O00264) | -0.032 | -0.378 | 0.025 | -0.029 | 0.003 | 0.018 | -0.004 | 0.008 | 0.013 | -0.005 | 0.057 | 0.013 | 0.008 | -0.01 | -0.035 | 0.004 | 0.022 | -0.066 | -0.007 | -0.005
10 | PIR (UniProt O00625) | 0.017 | -0.212 | 0.01 | 0.034 | -0.034 | 0.006 | 0.151 | 0.014 | 0.027 | -0.02 | 0.029 | -0.01 | -0.017 | 0.019 | 0.254 (active) | -0.034 | 0.007 | -0.003 | 0.232 | -0.022
11 | PLEKHO2 (UniProt Q8TD55) | 0.188 | 0.008 | -0.023 | 0.106 | -0.06 | 0.184 | -0.014 | -0.075 | 0.186 | -0.004 | 0.358 | -0.102 | -0.11 | 0.108 | 0.006 | 0.01 | 0.069 | 0.048 | 0.252 | -0.129
12 | PRKCSH (UniProt K7ELL7) | -0.01 | -0.124 | 0.004 | -0.056 | 0 | -0.036 | -0.061 | -0.096 | -0.038 | -0.039 | -0.05 | 0.018 | 0.049 | -0.051 | 0.049 | 0.006 | -0.017 | -0.019 | 0.005 | -0.052
